These results are taken from PubChem BioAssay (NCATS).

Records with an inconclusive call do not appear. A call without a number means that no potency is given here. Activity calls are given as the source filed them. Calls come from the whole dose curve; as a rule, active = well fitted inhibition curve with a large enough effect; inconclusive = small, poorly fitted or top-dose-only effect; inactive = flat fitted curve, though single readings scatter.
Potency is the fitted concentration of half-maximal effect.

In one experiment the test system is 3D7. Nature of the experiment: qHTS profiling for inhibitors of Plasmodium falciparum proliferation (AID 504749). Note: nearly all actives have a fitted effect of over 60% in size. As to conditions: P. falciparum in erythrocytes, SYBR Green DNA, 72 h; series mostly up to 28.7 µM. In outline: (§1)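 Parasite proliferation within erythrocytes, 72 h exposure. Endpoint: SYBR Green I fluorescence after overnight lysis at room temperature. Controls: 0.29 uM artemisinin, DMSO.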
For `CCCCCCCCCCCCCCCCCCOC[C@H](COP(=O)([O-])OCC[N+](C)(C)C)OC`, the Potency result is “inactive”.
In the case of `c1ccc(C2CN3CCSC3=N2)cc1` (stereo not drawn), the Potency is 11.2 µM (active).
For `CCCCCCCCCCCCCCC[C@H](O)[C@H](N)CO`, the Potency result was “inactive”.
Turning to `CN1C2CCC1CC(OC(c1ccccc1)c1ccccc1)C2` (stereo not drawn), the Potency result is “inactive”.
Still for that read-out and setting: the same measure for `CC(O)C(O)[C@H]1CNc2nc(N)[nH]c(=O)c2N1` (stereo partly drawn): “inactive”.
`CC(C)NC[C@H](O)COc1ccc(CC(N)=O)cc1`: the Potency result was “inactive”.

A further experiment deals with 7G8. The experiment is described as above. Conditions: P. falciparum in erythrocytes, SYBR Green DNA, 72 h; series mostly up to 28.7 µM. In outline: as §1
Turning to `CCCCCCCCCCCCCCCCCCOC[C@H](COP(=O)([O-])OCC[N+](C)(C)C)OC`, the Potency result is “inactive”.
Still for that read-out and setting: the same measure for `c1ccc(C2CN3CCSC3=N2)cc1` (stereo not drawn): 0.794 µM (active); for `CN1C2CCC1CC(OC(c1ccccc1)c1ccccc1)C2` (stereo not drawn): 4.47 µM (active); for `CC(C)NC[C@H](O)COc1ccc(CC(N)=O)cc1`: “inactive”.

For a further experiment, the system named is AA1029. Described as above. As to conditions: P. falciparum in erythrocytes, SYBR Green DNA, 72 h; series mostly up to 28.7 µM. Summed up:
as §1
On to `CCCCCCCCCCCCCCCCCCOC[C@H](COP(=O)([O-])OCC[N+](C)(C)C)OC`, for which the result was inactive.
With `CCCCCCCCCCCCCCC[C@H](O)[C@H](N)CO`, the compound was classed as inactive.
Still for that read-out and setting: the value for `CC(O)C(O)[C@H]1CNc2nc(N)[nH]c(=O)c2N1` (stereo partly drawn) was “inactive”.
In the case of `CC(C)NC[C@H](O)COc1ccc(CC(N)=O)cc1`, the result was inactive.

The next experiment deals with AS120. The description is as above. Conditions: P. falciparum in erythrocytes, SYBR Green DNA, 72 h; series mostly up to 28.7 µM. In outline: as §1
Regarding `CCCCCCCCCCCCCCCCCCOC[C@H](COP(=O)([O-])OCC[N+](C)(C)C)OC`, the call was inactive.
On the same count and under the same terms, the value for `CCCCCCCCCCCCCCC[C@H](O)[C@H](N)CO` was “inactive”; that for `CN1C2CCC1CC(OC(c1ccccc1)c1ccccc1)C2` (stereo not drawn) was “inactive”.
On the same count and under the same terms, the same measure for `CC(O)C(O)[C@H]1CNc2nc(N)[nH]c(=O)c2N1` (stereo partly drawn): “inactive”; for `CC(C)NC[C@H](O)COc1ccc(CC(N)=O)cc1`: “inactive”.

In a further experiment the test system is ATS189. Described as above. As to conditions: P. falciparum in erythrocytes, SYBR Green DNA, 72 h; series mostly up to 28.7 µM. Summed up: as §1
For the compound `CCCCCCCCCCCCCCCCCCOC[C@H](COP(=O)([O-])OCC[N+](C)(C)C)OC`, the Potency entry was “inactive”.
Same read-out and setting: the same measure for `c1ccc(C2CN3CCSC3=N2)cc1` (stereo not drawn): 5.01 µM (active).
Still for that read-out and setting: the value for `CCCCCCCCCCCCCCC[C@H](O)[C@H](N)CO` was “inactive”; that for `CC(O)C(O)[C@H]1CNc2nc(N)[nH]c(=O)c2N1` (stereo partly drawn) was “inactive”; that for `CC(C)NC[C@H](O)COc1ccc(CC(N)=O)cc1` was “inactive”.

For the next experiment, the system named is ATS95. The description is as above. Conditions: P. falciparum in erythrocytes, SYBR Green DNA, 72 h; series mostly up to 28.7 µM. In outline: as §1
As to `CCCCCCCCCCCCCCCCCCOC[C@H](COP(=O)([O-])OCC[N+](C)(C)C)OC`, the call was inactive.
The same measure, in the same setting: the same measure for `CCCCCCCCCCCCCCC[C@H](O)[C@H](N)CO`: “inactive”; for `CC(O)C(O)[C@H]1CNc2nc(N)[nH]c(=O)c2N1` (stereo partly drawn): “inactive”.
Take `CC(C)NC[C@H](O)COc1ccc(CC(N)=O)cc1`: the call was inactive.
